# Screens as filed in PubChem.
# A selection: hits, their analogues and other compounds. The true share with any hit is near 3.9%.
# Peg3 prom inh = Peg3 promoter-driven luciferase inhibitors, primary screen, cell-based, HeLa, luciferase luminescence; HeLa PEG-Prom luciferase reporter, overnight; inhibition, % at 20 µM; 1.7% of 360,000 active; AID 588405, 2011;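 active means inhibition of at least 50% at 20 µM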
# TWEAK Fn14 block = inhibitors of TWEAK-Fn14 signaling, primary screen, luciferase reporter cells, uHTS; TWEAK-stimulated Fn14 reporter cells, luciferase luminescence, 8 h; inhibition, % at 10 µM; 2% of 360,000 active; AID 1159606, 2016; in the data active means inhibition above about 50%
# CF NFkB block = inhibitors of PAF-induced NF-kB signaling, primary screen, cell-based, GFP fluorescence, uHTS; KKLEB NF-kB-GFP reporter, GFP fluorescence overnight; inhibition, % at 5 µM; 0.86% of 360,000 active;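 active means at least 50% inhibition at 5 µM, scaled per plate between neutral and stimulator controls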;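 further: PAF is a Pseudomonas aeruginosa culture filtrate used as stimulus; plate controls were PAF-stimulated DMSO wells for no effect and unstimulated DMSO wells for full effect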
# TROY NFkB inh = inhibitors of TROY-driven NF-kB signaling, primary screen, Q293 LMP1-TROYcd cells, NF-kB luciferase, uHTS. Q293 LMP1-TROYcd NF-kB luciferase reporter, 4 h. 0.98% of 360,000 active. inhibition, % at 10 µM. AID 1347056, 2019;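 active means compounds whose plate-normalised and pattern-corrected inhibition of the luciferase reporter signal at the single screening dose is 50% or more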
# KKLEB cytotox = cytotoxicity in KKLEB CF airway cells, primary screen, cytotoxicity control for CF NF-kB inhibitor project, cell-based, uHTS, fluorescence assay plates; KKLEB CF airway cells viability, ATPlite luminescence, overnight; hits give low values; cells stimulated with P. aeruginosa culture filtrate; activity change (cytotoxicity), % at 5 µM; 0.36% of 360,000 active;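 active means corrected activity change at or below -50% at 5 µM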
# HIF-2a block = HIF-2a reporter inhibitors, primary screen, luminescence, 786-0 RCC cells | 786-0 RCC cells HIF-2a reporter, luciferase luminescence, overnight | inhibition, % at 18.8 µM | 0.72% of 360,000 active | AID 624352, 2012;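 active means inhibition of the luminescence signal of 40% or more relative to plate controls, in a single-dose primary screen at 18.75 µM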
# The depositor's hits bear a star; . = no result shown.
SMILES,Peg3 prom inh,TWEAK Fn14 block,CF NFkB block,TROY NFkB inh,KKLEB cytotox,HIF-2a block
Cc1ccc(NC(=O)Cn2c(O)c(N=NC(N)=S)c3ccccc32)cc1,22,-17,8,10,-9,47*
COc1ccc(-c2csc3ncnc(N4CCN(c5ccccc5OC)CC4)c23)cc1,37,-17,16,38,-7,14
CCC(O)(CC)C(=O)NN(C(=O)CCl)c1ccccc1,-6,23,-7,2,2,0
c1csc(CNc2ccc3c(c2)OCCO3)c1,-23,63*,-16,30,-1,-50
O=C(COc1ccc(/C=N/NC(=O)c2cc3ccccc3o2)cc1Cl)Nc1ccccc1,108*,-39,90*,8,-93*,-75
CC(=O)NC(NC(=S)Nc1ccc(N=Nc2ccccc2)cc1)C(Cl)(Cl)Cl (configuration not stated),-44,63*,21,-19,26,-72
Cc1ccc(C(=O)OCC(=O)c2cc(C)n(CC3CCCO3)c2C)cc1 (configuration not stated),-262,64*,-1,72*,5,-92
Cc1ccc2c(c1)c1c3n2CCNC3CCC1 (configuration not stated),-21,-16,2,1,21,-11
CC(C)(C)C(=O)N1CCN(c2ccc3c(c2)C2CC3CCN2C(=O)OCc2ccccc2)CC1 (configuration not stated),-80,-35,-4,-22,-4,-118
Brc1ccc2ncnc(Nc3cccc4ccccc34)c2c1,23,61*,48,34,-22,24
CC(C)c1ccc(-c2csc3ncnc(N4CCN(C)CC4)c23)cc1,1,51*,48,7,-8,18
COc1cc(-c2cc(C(=O)NCc3ccco3)c3ccccc3n2)cc(OC)c1OC,29,34,-21,4,-5,5
C[C@@H]1CN([C@H](C)CO)C(=O)Cc2cc(NC(=O)CCC(F)(F)F)ccc2O[C@@H]1CN(C)C(=O)Nc1ccccc1,-1,-5,-11,-16,-2,-1
O=C(CSc1nnc(-c2ccccc2)o1)c1ccc2c(c1)OCCO2,-42,20,5,59*,1,-10
Nc1ccc(N=Nc2ccccc2)c(N)n1,-317,12,63*,-85,-10,-328
CC1(C)CC1C(=O)Nc1ccc([N+](=O)[O-])cc1Br (configuration not stated),-14,4,9,-16,-4,-13
Cc1ccc(/C=C/C(=O)N2CCN(S(=O)(=O)c3cccs3)CC2)o1,5,86*,7,16,-7,9
CC(C)c1c(C(=O)N/N=C/c2ccc3c(c2)OCO3)nnn1-c1nonc1N,-76,-32,-17,-30,22,-91
O=C(Nc1nc2ccccc2n1CCN1CCOCC1)c1ccccc1,-5,14,-1,-12,-5,-10
COc1cccc(Nc2ncnc3onc(-c4ccccc4OC)c23)c1,14,-8,10,13,-6,31
Cc1cc(C)n2nc(C(=O)NCc3cccc(C(F)(F)F)c3)nc2n1,2,-7,-18,51*,-9,4
C[C@H]1CN([C@@H](C)CO)C(=O)CCCn2cc(nn2)CO[C@@H]1CN(C)C(=O)CCC(F)(F)F,5,88*,-9,-5,12,4
Cc1cc(C)cc(NC(=O)c2ccc([N+](=O)[O-])o2)c1,75*,22,85*,-13,-68*,19
COC(=O)[C@@]1(Sc2ccc(C)cc2)CC(=O)N[C@@H]1c1ccccc1,.,5,.,13,.,1
O=[N+]([O-])c1cccnc1N1CCC(c2cc(-c3ccc(Cl)cc3Cl)n[nH]2)CC1,21,-6,6,15,4,-17
SMILES,Peg3 prom inh,TWEAK Fn14 block,CF NFkB block,TROY NFkB inh,KKLEB cytotox,HIF-2a block
CCCCNC(=O)Oc1ccc(C(=O)N2c3ccccc3NC(=O)C2C)cc1 (configuration not stated),1,13,10,6,5,9
Cc1onc(-c2c(F)cccc2Cl)c1C(=O)NCC1COc2ccccc2O1 (configuration not stated),21,8,7,-13,-1,16
COc1cc(OC)c2nc(C)c3c(c2c1)N(c1ccc(O)cc1)CC3,65*,-200,-223,-27,7,22
CCc1cc2c(=O)oc(-c3ccc(F)cc3)nc2s1,-36,54*,-19,9,20,-60
CCC(C)c1ccc(S(=O)(=O)N2CCN(C(=O)COc3ccc4c(C)cc(=O)oc4c3)CC2)cc1 (configuration not stated),19,58*,-14,.,12,10
C=CCN1CC(c2nc3ccccc3n2CCOc2ccccc2)CC1=O (configuration not stated),10,5,-5,27,-3,10
Cc1nc2ccccc2c2oc(C(=O)NCC3COc4ccccc4O3)cc12 (configuration not stated),39,93*,-47,73*,-8,-8
Cn1c(=O)[nH]c(=O)c2c1nc1n2CCCS1,-2,-15,-8,-32,2,-8
CCCC(C(=O)NC(C)(C)C)N(C(=O)c1snc(C(N)=O)c1N)c1ccc2c(c1)OCCO2 (configuration not stated),20,86*,22,82*,-7,35
COc1cc(Cn2c3ccc(NC(=S)NCc4ccc(C)cc4)cc3c(=O)n2C)ccc1F,-3,73*,20,58*,-13,-13
Cc1cc(N/N=C/c2ccccc2O)nc(-c2ccccc2O)n1,-81,29,-39,-30,3,-32
O=c1c2ccccc2nc2ccc(NCc3ccco3)nn12,-197,19,-8,-10,-2,-24
CCN(CC)S(=O)(=O)c1cccc(-n2c(O)c(C=Nc3ccccc3C(=O)O)c3ccccc3c2=O)c1,24,53*,91*,42,34,3
O=C(NCCCc1ccncc1)C1CCC(=O)N(Cc2cccc(F)c2)C1 (configuration not stated),-9,2,-10,9,8,9
CC1=C(O)c2ccccc2C(=O)C1=O,20,-4,-14,0,-3,4
CC(=O)Nc1ccc(S(=O)(=O)Nc2cccc(-c3nc4cc(C)ccc4o3)c2)cc1,-51,30,-9,0,12,-77
Cc1ccc(NC(=O)NCC2CCN(Cc3cccc(Cl)c3)CC2)cc1Cl,83*,-7,17,26,-17,5
O=C(CC1C[C@H](C(=O)N2CCOCC2)[C@@]2(CCC3CCCC3)c3[nH]c4ccccc4c3CCN2C1=O)NCC12CC3CC(CC(C3)C1)C2 (some centres not stated),34,50*,37,3,-8,-29
COc1ccc(-c2nnc(SCC(=O)Nc3sc4c(c3C#N)CCCC4)n2-c2ccccc2)cc1,53*,-53,63*,2,-73*,12
